# TRPV1 agonist: HTS Assay for Compounds that Act as Agonists of the Vanilloid Receptor 1. Transient receptor potential cation channel subfamily V member 1 (Homo sapiens), Q8NER1. AID 540275, 2011. TRPV1-expressing cells, Fluo-8 calcium influx, agonist mode. 320,000 compounds, 0.19% hits. activation, % at 8.33 µM; in the data active = activation above about 80%; inconclusive = between about 30% and that limit; note: 0% is about no effect
#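 Cells expressing TRPV1 were dye-loaded with Fluo-8 and read kinetically: 10 s baseline, 3 min after compound (agonist portion), then 2 min after EC20 capsaicin (allosteric enhancer portion). Calcium-bound dye fluorescence at 480/520 nm.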
# TRPV1 PAM: HTS Assay for Compounds that Act as Potentiators of the Vanilloid Receptor 1; 320,000 compounds, 0.02% hits; Transient receptor potential cation channel subfamily V member 1 (Homo sapiens), Q8NER1; potentiation, % at 8.33 µM; AID 540277, 2011; TRPV1-expressing cells, Fluo-8 calcium influx, capsaicin EC20 potentiation; in the data active = potentiation above about 80%; inconclusive = between about 30% and that limit; note: 0% is about no effect
#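 Fluo-8 calcium influx in TRPV1-expressing cells, kinetic read (ex 480/em 520 nm). Compound added and read 3 min for agonist activity, followed by capsaicin at EC20 final and 2 min further read for enhancement.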
# CBFb RUNX1 block: qHTS Assay for Compounds Blocking the Interaction Between CBF-beta and RUNX1 for the Treatment of Acute Myeloid Leukemia | AlphaScreen CBFb-His/RUNX1-biotin binding, biochemical | Potency, µM (series often up to 59.8 µM), for inactives: top-dose activity, negative = inhibition, usual class: inhibitors | Runt-related transcription factor 1 (Homo sapiens) + Core-binding factor subunit beta … | AID 1477, 2009 | 230,000 tested, under 10 active; note: % of control where 0% means no effect
# Target sequence (Q01196 whole entry, looked up): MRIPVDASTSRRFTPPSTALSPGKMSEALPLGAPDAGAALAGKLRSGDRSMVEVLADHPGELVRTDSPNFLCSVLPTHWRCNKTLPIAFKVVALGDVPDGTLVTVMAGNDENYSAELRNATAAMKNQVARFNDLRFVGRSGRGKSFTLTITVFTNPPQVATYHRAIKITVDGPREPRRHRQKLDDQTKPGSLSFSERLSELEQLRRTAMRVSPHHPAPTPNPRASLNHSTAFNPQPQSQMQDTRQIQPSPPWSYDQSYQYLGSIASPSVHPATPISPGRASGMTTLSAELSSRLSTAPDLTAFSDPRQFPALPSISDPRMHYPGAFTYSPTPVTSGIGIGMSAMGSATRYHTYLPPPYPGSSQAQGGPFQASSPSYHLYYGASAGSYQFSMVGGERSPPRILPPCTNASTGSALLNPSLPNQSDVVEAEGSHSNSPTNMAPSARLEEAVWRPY
# Target sequence (Q13951 whole entry, looked up): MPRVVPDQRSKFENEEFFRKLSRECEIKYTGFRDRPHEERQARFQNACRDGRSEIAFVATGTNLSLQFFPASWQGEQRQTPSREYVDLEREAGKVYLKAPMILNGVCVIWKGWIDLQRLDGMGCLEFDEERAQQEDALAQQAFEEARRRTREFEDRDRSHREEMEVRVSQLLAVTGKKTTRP
#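 Proteins preincubated together for 20 min at RT before compound addition; 15 min later, nickel and streptavidin beads were added and left 90 min prior to AlphaScreen measurement.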
# A-T KAP1 phos: qHTS Assay for Identifying a Potential Treatment of Ataxia-Telangiectasia; F2112 A-T fibroblasts, KAP-1 phosphorylation AlphaLISA; neocarzinostatin DNA damage 30 min before lysis; Potency, µM (doses to about 57.5 µM), for inactives: top-dose activation, most hits filed as activators; 320,000 compounds, 0.19% hits; AID 485349, 2010; note: potency is the fitted concentration of half-maximal effect; % of control where 0% means no effect; nearly all actives have a fitted effect of over 45% in size
#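 hTERT-immortalized A-T patient fibroblasts (F2112), 500 cells/well in OPTI-MEM, 1% FBS, got compounds for 60 min, then NCS for 30 min at 37C. Lysates were then assayed for phospho-KAP-1 by AlphaLISA (anti-pKAP1 donor, anti-KAP1 acceptor beads), 6 hr at 25C.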
# Apoferritin bind: qHTS Assay for Identification of Novel General Anesthetics | Ferritin light chain (Equus caballus), P02791 | Potency, µM (top dose mostly 77.5 µM), for inactives: at the highest dose activity change, negative = displacement, most hits filed as inhibitors | apoferritin/1-aminoanthracene competitive binding, fluorescence | 350,000 compounds, 0.074% hits | AID 485281, 2010; note: potency is the fitted concentration of half-maximal effect; % is set by controls: 0 for no effect and ±100 for the full control effect; nearly all actives have a fitted effect of over 20% in size
#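 Probe: 1-aminoanthracene (50% saturated, PBS). Protein: horse-spleen apoferritin, 10 uM. Incubation: 10 min, room temperature. Detection: 380 nm excitation, 535 nm emission. Analysis: normalized response, four-parameter Hill.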
# Numbers without * were called inactive; ? = inconclusive; nt = no result shown; [ ] = remark or other dose. Rows were chosen to be rich in hits. Some 0.39% of all compounds tested hit in one or more screens of this group. Unless noted, calls come from the whole dose curve; as a rule, active = well fitted curve in the direction sought with a large enough effect; inconclusive = small, poorly fitted or top-dose-only effect, or another doubt; inactive = no such curve, though single readings can be large; an effect the other way counts as inactive or inconclusive.
SMILES,TRPV1 agonist,TRPV1 PAM,CBFb RUNX1 block,A-T KAP1 phos,Apoferritin bind
CC1CCc2c(sc(/N=C/c3ccco3)c2C(N)=O)C1 (stereo not drawn),4.4,5.0,11.4%,15.8µM*,-3.2%
CCc1ccc(NC(=O)c2ccc3ncsc3c2)cc1,85.7*,-2.8,1.7%,1.9%,-12.9%
COc1cccc(CNc2ccc(F)c(Cl)c2)c1O,3.2,16.0,1.2%,4.0%,-13.4%
COc1ccc(C2c3ccc4ccccc4c3Oc3ncn(CCO)c(=N)c32)cc1OC (stereo not drawn),2.4,-22.7,nt,3.6%,-16.2%
c1coc(CN2CNc3nc4ccccc4n3C2)c1,-2.5,-2.8,10.6%,10µM*,0.5%
Cc1cc(N/N=C/c2ccccc2)nc(N2CCOCC2)n1,85.5*,-13.3,-7.4%,9.5%,-2.8%
CCOCC,nt,nt,6.4%,nt,0.5%
NCC(=O)N[C@@H](CCCN=C(N)N)C(=O)NCC(=O)N[C@@H](CC(=O)O)C(=O)N[C@@H](CO)C(=O)N1CCC[C@H]1C(=O)O,nt,nt,8.2%,nt,-8.2%
COc1cc(/C=C2\CCOC2=O)cc(OC)c1OC,-10.0,-15.5,3.6%,1µM*,7.0%
CC(C)C[C@H](NC(=O)[C@H](CC(C)C)NC(=O)[C@@H](Cc1c[nH]c2ccccc12)NC(=O)[C@H](Cc1ccccc1)NC(=O)[C@@H](Cc1c[nH]c2ccccc12)NC(=O)[C@H](CCC(N)=O)NC(=O)[C@H](CCC(N)=O)NC(=O)[C@@H]1CCCN1C(=O)[C@H](CCCCN)NC(=O)[C@@H]1CCCN1C(=O)[C@@H](CCCNC(=N)N)NC(=O)[C@@H]1CCCN1C(=O)CNC(=O)[C@H](CC(C)C)NC(=O)[C@H](CC(C)C)NC(=O)[C@H](Cc1ccc(O)cc1)NC(=O)CNC(=O)[C@H](C)NC(=O)[C@H](CO)NC(=O)[C@H](CC(N)=O)NC(=O)[C@H](CC(C)C)NC(=O)[C@@H](NC(=O)[C@H](Cc1c[nH]c2ccccc12)NC(=O)CN)[C@@H](C)O)C(N)=O,nt,nt,9.4%,nt,-19.4%
COc1ccc(NC=O)c(C(=O)CCNC(C)=O)c1,nt,nt,4.2%,nt,14.7%
CCOC(=O)N1CCC(n2c(SCC(=O)N3CCCC3)nc3ccccc3c2=O)CC1,23.1,-16.7,-3.1%,-3.3%,-13.1%
O=C(NCCCNC(=O)c1c(F)cccc1F)c1c(F)cccc1F,0.0,6.5,nt,-9.1%,-1.7%
COC(=O)CC1c2ccccc2C(Cc2ccc(OC)cc2)C(C)N1C(=O)OC (stereo not drawn),nt,nt,8.5%[13.1 µM],nt,nt
Fc1ccc(C2=NN(c3ccccc3)C(c3ccco3)C2)cc1 (stereo not drawn),4.3,3.1,?,7.1%[11.5 µM],318.8%
CCC1(c2ccc(OC)cc2)NC(=O)N(C)C1=O (stereo not drawn),nt,nt,14.6%,nt,-8.1%
O=C(CCc1c[nH]c2ccccc12)NCCc1ccc(Cl)cc1,80.1*,-0.1,nt,-1.8%,3.5%
O=S(=O)(c1ccc(F)cc1F)N1CCCN(c2ccc(C(F)(F)F)cn2)CC1,25.4,-17.0,10.7%,0.7%,-9.1%
Cc1ccc(S(=O)(=O)c2cc3ccccc3oc2=O)cc1,22.7,-15.2,-15.8%,4.3%,-1.5%
CCC12CN(C(=O)c3ccc([N+](=O)[O-])cc3)CC(CC)(CN(C(=O)c3ccc([N+](=O)[O-])cc3)C1)C2=O,5.0,4.8,1.4%,7.08µM*,5.6%
O=C1NC(=Nc2ccccc2)CS1,-0.7,13.3,8.2%,11.2µM*,10.5%
Cc1cc2c(NC(=O)Nc3ccccc3)cccc2nn1,86.6*,11.6,-26.5%,8.5%,-2.2%
O=C(Oc1ccc(Br)cc1C(=S)N1CCCCC1)c1cc([N+](=O)[O-])cc([N+](=O)[O-])c1,-4.9,-3.9,-4.2%,9.0%,31.6µM*
COc1ccc(C2=NN(c3ccc(C=O)cc3)C(c3ccccc3)C2)cc1 (stereo not drawn),1.1,-3.5,nt,23.4%,86.2%
CC(C)c1cc(C(C)C)c(S(=O)(=O)Nc2cccc3cccnc23)c(C(C)C)c1,nt,nt,17.4%,nt,25.0%
SMILES,TRPV1 agonist,TRPV1 PAM,CBFb RUNX1 block,A-T KAP1 phos,Apoferritin bind
CN(C)S(=O)(=O)c1ccc(NC(=O)c2ccc3ncsc3c2)cc1,80.1*,-21.1,3.4%,1.5%,-12.8%
Cc1nonc1OC(C)CNc1ccc([N+](=O)[O-])cc1 (stereo not drawn),-16.6,3.7,-16.3%,0.0%,31.6µM*
CC(C)C[C@H](NC(=O)[C@H](CCCCN)NC(=O)CNC(=O)[C@H](CC(C)C)NC(=O)[C@@H](NC(=O)[C@@H]1CSSC[C@H](N)C(=O)N[C@@H](CO)C(=O)N[C@@H](CC(N)=O)C(=O)N[C@@H](CC(C)C)C(=O)N[C@@H](CO)C(=O)N[C@@H]([C@@H](C)O)C(=O)N1)C(C)C)C(=O)N[C@@H](CO)C(=O)N[C@@H](CCC(N)=O)C(=O)N[C@@H](CCC(=O)O)C(=O)N[C@@H](CC(C)C)C(=O)N[C@@H](Cc1cnc[nH]1)C(=O)N[C@@H](CCCCN)C(=O)N[C@@H](CC(C)C)C(=O)N[C@@H](CCC(N)=O)C(=O)N[C@H](C(=O)N[C@@H](Cc1ccc(O)cc1)C(=O)N1CCC[C@H]1C(=O)N[C@@H](CCCNC(=N)N)C(=O)N[C@H](C(=O)N[C@@H](CC(N)=O)C(=O)N[C@H](C(=O)NCC(=O)N[C@@H](CO)C(=O)NCC(=O)N[C@H](C(=O)N1CCC[C@H]1C(N)=O)[C@@H](C)O)[C@@H](C)O)[C@@H](C)O)[C@@H](C)O,nt,nt,-9.7%,nt,-2.7%
O=C(c1ccc(-n2c(SCc3cccc(F)c3)nc3ccccc3c2=O)cc1)N1CCOCC1,87.5*,-8.8,-8.2%,-1.4%,-1.2%
Cc1nc2ccccc2c(=O)n1/N=C/c1ccc([N+](=O)[O-])o1,17.0,-8.7,12.5%,9.1%,7.1%
Cc1c(C)c2c(OCC(=O)NCc3ccncc3)cc3c(c2oc1=O)CCC(C)(C)O3,80.4*,-19.4,nt,-5.5%,-11.9%
OC1(CC#CCN2CCCCC2)c2ccccc2-c2ccccc21,0.5,3.3,5.0%,3.55µM*,-9.4%
Cc1c(C(=O)Nc2ccncc2)sc2nc(-c3ccccc3)cn12,90.4*,-23.0,?,11.3%,-2.8%
Nc1ccc(-c2nc3cc([N+](=O)[O-])ccc3o2)cc1,2.4,-18.5,13.9%,39.8µM*,-15.2%
CN(C)S(=O)(=O)c1cccc(NC(=O)c2ccc3nccnc3c2)c1,8.3,-4.7,7.1%,15.8µM*,-3.5%

# Screens as filed in PubChem BioAssay.
